# Results: the supplement of paper PMC8975748
# Where a name gives a salt, the structure may show the parent alone.
# Test system: Saccharomyces cerevisiae BY4741 SeMeCo community
# Test: z-score of subpopulation abundance vs DMSO median, subpopulation auxotrophic for HUM; higher = larger share of this subpopulation than in DMSO controls
# Details: 10 µM; 24 h; SM minimal medium; subpopulation (auxotrophy): HUM
# Description: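 Fluorescent four-plasmid SeMeCo (self-establishing metabolically cooperating S. cerevisiae BY4741 community; plasmids pH-mRuby2, pL-mWasabi, pU-eCFP, pM-TagRFP657) was grown 24 h in minimal SM medium with each Selleck FDA-approved drug at 10 µM in 384-well plates. Cells were fixed and imaged by high-content confocal microscopy. For each auxotrophic subpopulation (and the prototroph), a z-score gives the deviation from the DMSO vehicle-control population median.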
row,Structure (SMILES),z-score of subpopulation abundance
1,C[N+](C)(C)CCCCCCCCCC[N+](C)(C)C [Decamethonium Bromide],0.18
2,CC[C@H]1[C@@H]2C[C@H]3[C@@H]4N(C)c5ccccc5[C@]45C[C@@H]([C@@H]2[C@H]5O)N3[C@@H]1O [Ajmaline],-0.48
3,CC(=O)OCC1=C(C(=O)O)N2C(=O)C(N)C2SC1 (centres undefined) [7-Aminocephalosporanic acid],0.03
4,C[C@@H]1O[C@@H](O[C@H]2C[C@@H](O)[C@]3(CO)[C@H]4[C@H](O)C[C@]5(C)[C@@H](C6=CC(=O)OC6)CC[C@]5(O)[C@@H]4CC[C@]3(O)C2)[C@H](O)[C@H](O)[C@H]1O [Ouabain],-0.49
5,CCOC(=O)Nc1ccc(NCc2ccc(F)cc2)cc1N [Retigabine],-0.05
6,COC(=O)C1=CCCN(C)C1 [Arecoline HBr],-0.03
7,C[CH2][Hg][S]c1ccccc1C(=O)[O-].[Na+] [Thimerosal],14.9
8,CC(=O)O[C@H]1C[C@@H]2CC[C@@H]3[C@H](CC[C@@]4(C)[C@H]3C[C@H]([N+]3(C)CCCCC3)[C@@H]4OC(C)=O)[C@@]2(C)C[C@@H]1[N+]1(C)CCCCC1 [Pancuronium dibromide],-0.72
9,CC[C@@]1(O)C(=O)OCc2c1cc1n(c2=O)Cc2cc3ccccc3nc2-1 [Camptothecin],-0.54
10,CN[C@@H]1[C@@H](O)[C@@H](O[C@@H]2[C@@H](O)[C@H](O[C@H]3O[C@H]([C@@H](C)O)[C@@H](O)[C@H](O)[C@H]3N)[C@@H](N)C[C@H]2N)OC[C@]1(C)O [Geneticin (G418 Sulfate)],-0.88
11,CCCN1C[C@H](CSC)C[C@@H]2c3cccc4[nH]cc(c34)C[C@H]21 [Pergolide Mesylate],-0.74
12,CC1(C)SC2C(N)C(=O)N2C1C(=O)O (centres undefined) [6-Aminopenicillanic acid],0.65
13,CN1[C@@H]2CC[C@H]1C[C@@H](OC(=O)[C@H](CO)c1ccccc1)C2 [Hyoscyamine],-0.99
14,COc1ccc(C(CN(C)C)C2(O)CCCCC2)cc1 (centres undefined) [Venlafaxine HCl],0.07
15,C=C[C@H]1CN2CC[C@H]1C[C@H]2[C@H](O)c1ccnc2ccccc12 [Cinchonidine],0.48
16,O=C(O[C@H]1C[C@H]2CC[C@@H](C1)[N+]21CCCC1)C(O)(c1ccccc1)c1ccccc1 [Trospium chloride],-0.32
17,COc1ccc2c3c([nH]c2c1)C(C)=NCC3 [Harmaline],-6.26

row,Structure (SMILES),z-score of subpopulation abundance
1,CN(C)C(=O)Oc1ccc[n+](C)c1 [Pyridostigmine Bromide],0.11
2,N[C@@H]1C[C@H]1c1ccccc1 [Tranylcypromine (2-PCPA) HCl],-0.57
3,CN1c2ccccc2C(NCCCCCCC(=O)O)c2ccc(Cl)cc2S1(=O)=O (centres undefined) [Tianeptine sodium],-0.16
4,Cn1cc(C2=C(c3cn(C4CCN(Cc5ccccn5)CC4)c4ccccc34)C(=O)NC2=O)c2ccccc21,-0.32
5,CCN1CC2(OC(=O)c3ccccc3NC(C)=O)CCC(OC)C34C1C(CC23)C1(O)CC(OC)C2CC4C1(O)C2OC (centres undefined) [Lappaconitine],0.34
6,C[C@@H]1CC[C@H]2[C@@H](C)C(=O)O[C@@H]3O[C@@]4(C)CC[C@@H]1[C@]32OO4 [Artemisinin],-0.49
7,N#Cc1nn(-c2c(Cl)cc(C(F)(F)F)cc2Cl)c(N)c1[S+]([O-])C(F)(F)F (centres undefined) [Fipronil],-0.76
8,CC(NC(C)(C)C)C(=O)c1cccc(Cl)c1 (centres undefined) [Amfebutamone (Bupropion) HCl],-0.74
9,CN1[C@@H]2C[C@@H](OC(=O)[C@H](CO)c3ccccc3)C[C@H]1[C@@H]1O[C@@H]12 [Scopolamine HBr],-0.97
10,NCCc1c[nH]c2ccc(O)cc12 [Serotonin HCl],0.18
11,CN[C@@H]1[C@@H](O)[C@@H](O[C@@H]2[C@@H](O)[C@H](O[C@H]3O[C@H](CN)CC[C@H]3N)[C@@H](N)C[C@H]2N)OC[C@]1(C)O.CN[C@@H]1[C@@H](O)[C@@H](O[C@@H]2[C@@H](O)[C@H](O[C@H]3O[C@H]([C@@H](C)N)CC[C@H]3N)[C@@H](N)C[C@H]2N)OC[C@]1(C)O.CN[C@@H]1[C@@H](O)[C@@H](O[C@@H]2[C@@H](O)[C@H](O[C@H]3O[C@H]([C@@H](C)NC)CC[C@H]3N)[C@@H](N)C[C@H]2N)OC[C@]1(C)O [Gentamicin Sulfate],-0.69
12,C[C@H]1O[C@H](O[C@H]2[C@H](O)[C@@H](O)[C@@H](O)[C@H](O)[C@@H]2O)[C@@H](N)C[C@@H]1NC(=N)C(=O)O [Kasugamycin hydrochloride],-0.14
13,COc1ccc(C=O)cc1 [p-Anisaldehyde],-0.95
14,C[N+]12CCC(CC1)C(OC(=O)C(O)(c1ccccc1)c1ccccc1)C2 (centres undefined) [Clidinium Bromide],-0.01
15,C=CN1CCCC1=O.II [Povidone iodine],1.77
16,Cc1cc(O)ccc1Cl [Chlorocresol],-0.26
17,C=CCN1C[C@H](C(=O)N(CCCN(C)C)C(=O)NCC)C[C@@H]2c3cccc4[nH]cc(c34)C[C@H]21 [Cabergoline],-0.37
